Measured values published in PubChem BioAssay (NCI).
Compounds without any hit were thinned out: in the full panel of roughly 79,000, 15% have a hit. Active and inactive are the calls of the source. Rule as the data show it: active = growth inhibition above about 70%; inactive = the rest.

What was measured:
[1] = NCI Yeast Anticancer Drug Screen. Data for the rad50 strain (AID 155);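 also: 0% = growth of vehicle-only cultures of the same strain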; settings: S. cerevisiae rad50 strain growth inhibition, stronger effect = higher value
How it was run: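 Cells are treated with compound, grown, and their growth is then scored against vehicle-only cultures of the same repair-deficient yeast strain.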

[2] = NCI Yeast Anticancer Drug Screen. Data for the mec2-1 strain (AID 157); settings: S. cerevisiae mec2-1 strain, stronger effect = higher value
How it was run: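 Growth inhibition is read against vehicle-treated controls after compound exposure of the mec2-1 yeast strain, which is defective in DNA damage repair or cell cycle control.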

[3] = NCI Yeast Anticancer Drug Screen. Data for the sgs1 mgt1 strain (AID 161);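 also: 0% = growth of cultures given vehicle only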; settings: S. cerevisiae sgs1 mgt1 strain, stronger effect = higher value
How it was run: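 This yeast growth screen uses a strain with defined DNA-repair lesions; compound-treated growth is compared with vehicle-treated growth.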

[4] = NCI Yeast Anticancer Drug Screen. Data for the cln2 rad14 strain (AID 165);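 also: 0% = growth equal to vehicle treated cultures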; settings: S. cerevisiae cln2 rad14 strain, stronger effect = higher value
How it was run: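 Growth inhibition, relative to vehicle-treated controls, is the read-out. The test organism is a yeast strain with defined genetic alterations, cln2 rad14.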

[5] = NCI Yeast Anticancer Drug Screen. Data for the bub3 strain (AID 167); settings: S. cerevisiae bub3 mutant strain, stronger effect = higher value
How it was run: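 Part of a panel of yeast mutants defective in DNA damage repair or cell cycle regulation. Each strain is grown with compound, and inhibition is calculated relative to solvent-treated cultures.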

[6] = NCI Yeast Anticancer Drug Screen. Data for the mlh1 rad18 strain (AID 175); settings: S. cerevisiae mlh1 rad18 strain growth inhibition, stronger effect = higher value
How it was run: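 Cells of a genetically altered yeast strain, deficient in DNA damage repair, were treated with compound. Their growth was then compared with that of vehicle-treated cultures to give inhibition.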

[7] = at 5.0 µM (retest, dose inferred, filed as 0.5)
[8] = at 50.0 µM (retest, dose inferred, filed as 5.0)

Measured: growth inhibition

Cc1ccc(N2C(c3ccccc3)=CC(=C3C=CC(=O)C=C3)C=C2c2ccccc2)cc1
active: [1]; [8] 71% | [1]; at 50.0 µM 94.2% | [2]; [8] 83% | [2]; at 50.0 µM 98.5% | [3]; [8] 83% | [3]; at 50.0 µM 93.7% | [4]; [8] 71% | [4]; at 50.0 µM 78.9% | [5]; [8] 80% | [5]; at 50.0 µM 92.5% | [6]; [8] 89% | [6]; at 50.0 µM 96.8%
inactive: [1]; [7] 9% | [2]; [7] 12% | [3]; [7] 7% | [4]; [7] -5% | [5]; [7] 7% | [6]; [7] 13%

S=c1[nH]c2cc(Cl)ccc2s1.[Zn+2]
inactive: [1]; [7] -2% | [2]; [7] 8% | [3]; [7] 3% | [4]; [7] -2% | [5]; [7] 12% | [6]; [7] 0%
active: [1]; [8] 91% | [1]; at 50.0 µM 95.3% | [2]; [8] 96% | [2]; at 50.0 µM 97.8% | [3]; [8] 97% | [3]; at 50.0 µM 93.3% | [4]; [8] 95% | [4]; at 50.0 µM 96.7% | [5]; [8] 92% | [5]; at 50.0 µM 97% | [6]; [8] 96% | [6]; at 50.0 µM 97.5%

CC1SC2(C(=O)Nc3ccc([N+](=O)[O-])cc32)N(c2ccc(Cl)cc2)C1=O (configuration not stated)
inactive: [1]; [7] 7% | [2]; [7] -2% | [3]; [7] -1% | [4]; [7] -1% | [5]; [7] 12% | [6]; [7] 6%
active: [1]; [8] 97% | [1]; at 50.0 µM 95.6% | [2]; [8] 97% | [2]; at 50.0 µM 95.7% | [3]; [8] 98% | [3]; at 50.0 µM 79.2% | [4]; [8] 97% | [4]; at 50.0 µM 81.7% | [5]; [8] 98% | [5]; at 50.0 µM 96.2% | [6]; [8] 98% | [6]; at 50.0 µM 93.5%

COc1ccc(-c2csc(C)n2)cc1OC
inactive: [1]; [7] 5% | [1]; [8] 1% | [1]; at 50.0 µM 21.4% | [2]; [7] 2% | [2]; [8] 4% | [2]; at 50.0 µM 3.35% | [3]; [7] 1% | [3]; [8] 7% | [3]; at 50.0 µM 16.1% | [4]; [7] 3% | [4]; [8] -3% | [4]; at 50.0 µM 30.3% | [5]; [7] 0% | [5]; [8] 9% | [5]; at 50.0 µM 0.25% | [6]; [7] 2% | [6]; [8] 11% | [6]; at 50.0 µM 8.5%

O=C(O)c1cc2oc(-c3ccccc3)cc2[nH]1
active: [1]; [8] 71% | [1]; at 50.0 µM 72.5% | [2]; [8] 71% | [2]; at 50.0 µM 88.7% | [3]; [8] 74% | [5]; at 50.0 µM 83.8% | [6]; [8] 80% | [6]; at 50.0 µM 87.3%
inactive: [1]; [7] -11% | [2]; [7] -8% | [3]; [7] 7% | [3]; at 50.0 µM 47.9% | [4]; [7] -32% | [4]; [8] 34% | [4]; at 50.0 µM 69.8% | [5]; [7] -14% | [5]; [8] 51% | [6]; [7] -9%

O=C1c2ccccc2C(=O)c2sc(Nc3ccc([N+](=O)[O-])cc3)nc21
inactive: [1]; at 50.0 µM 60.3% | [3]; at 50.0 µM 58.1% | [4]; [7] 62% | [4]; at 50.0 µM 29%
active: [1]; [7] 89% | [1]; [8] 98% | [2]; [7] 91% | [2]; [8] 99% | [2]; at 50.0 µM 77.4% | [3]; [7] 99% | [3]; [8] 99% | [4]; [8] 99% | [5]; [7] 100% | [5]; [8] 99% | [5]; at 50.0 µM 80.7% | [6]; [7] 90% | [6]; [8] 99% | [6]; at 50.0 µM 84.5%

Cc1cc(N)c2cc(NC(=O)Nc3ccc4nc(C)cc(N)c4c3)ccc2n1
inactive: [3]; [8] 67%
active: [1]; [7] 100% | [1]; [8] 100% | [1]; at 50.0 µM 99% | [2]; [7] 100% | [2]; [8] 99% | [2]; at 50.0 µM 99% | [3]; [7] 99% | [3]; at 50.0 µM 99% | [4]; [7] 99% | [4]; [8] 100% | [4]; at 50.0 µM 95.3% | [5]; [7] 99% | [5]; [8] 99% | [5]; at 50.0 µM 98.7% | [6]; [7] 99% | [6]; [8] 99% | [6]; at 50.0 µM 98.5%

Nc1nnc(CCC(=O)Nc2ccccc2Cl)o1
active: [2]; at 50.0 µM 79.5% | [3]; at 50.0 µM 98.5% | [4]; at 50.0 µM 98.2% | [5]; at 50.0 µM 98.8% | [6]; at 50.0 µM 98.5%
inactive: [1]; [7] -2% | [1]; [8] -5% | [1]; at 50.0 µM -1.3% | [2]; [7] 0% | [2]; [8] 4% | [3]; [7] -6% | [3]; [8] -2% | [4]; [7] 7% | [4]; [8] 9% | [5]; [7] 1% | [5]; [8] 2% | [6]; [7] -5% | [6]; [8] 2%

COC(=O)Cc1nc2ccccc2s1
inactive: [1]; [7] 1% | [2]; [7] -9% | [3]; [7] 11% | [4]; [7] 13% | [5]; [7] -10% | [6]; [7] -2%
active: [1]; [8] 99% | [1]; at 50.0 µM 99.2% | [2]; [8] 100% | [2]; at 50.0 µM 99.5% | [3]; [8] 92% | [3]; at 50.0 µM 99.3% | [4]; [8] 96% | [4]; at 50.0 µM 97.3% | [5]; [8] 100% | [5]; at 50.0 µM 98.5% | [6]; [8] 76% | [6]; at 50.0 µM 99%
